These results are taken from PubChem BioAssay (NCATS).

The structures appear in SMILES notation. Results filed as inconclusive are left out. Activity calls are given as the source filed them. Unless noted, the call rests on the fitted dose curve; in most records, active means well fitted cell-killing curve with a large enough effect; inconclusive means small, poorly fitted or top-dose-only effect; inactive means flat fitted curve, though single readings scatter.

Assay [1] can be described thus: Cell Viability - LYMP2-025 (AID 976).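 Further: plate controls were DMSO only for no effect and tetraoctylammonium bromide control for full effect.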 The note with it: LYMP2-025 lymphoblastoid cell viability; series mostly up to 92.2 µM. A digest of the protocol:
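Human lymphoblastoid LYMP2-025 cells, 2500/well, exposed 24 h at 37 C in complete medium in 1536-well qHTS. Viability as cellular ATP by CellTiter-Glo luminescence; AC50 from Hill fits of concentration-response data.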

Assay [2] is described as follows: Cell Viability - LYMP2-002 (AID 977).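 Further: plate controls were DMSO only for no effect and 92 µM tetraoctylammonium bromide for full effect.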 Conditions: LYMP2-002 lymphoblastoid cell viability, qHTS; series mostly up to 92.2 µM. A digest of the protocol: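 Luminescent ATP readout (CellTiter-Glo, 30 min room temperature) after 24 h compound exposure at 37 C of a human lymphoblastoid line, 2500 cells/well. AC50 values derived by standard Hill fitting of qHTS concentration-response data.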

Assay [3] in a line: Cell Viability - LYMP2-006 (AID 978). Further: on the % scale 0 is the no-effect control and ±100 the full control effect; nearly all actives have a fitted effect of over 60% in size. Conditions: LYMP2-006 lymphoblastoid cell viability, qHTS; series mostly up to 92.2 µM. Summed up:
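Concentration-dependent loss of intracellular ATP in a human lymphoblastoid line after 24 hr treatment at 37 C was measured by CellTiter-Glo luminescence, with AC50 values obtained from standard Hill-equation modelling.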
For orientation: qHTS replaces the single test concentration by a dilution series.

A short description of assay [4]: Cell Viability - LYMP2-007 (AID 979).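 Further: cells exposed to compound for 24 h before reading; 0% = DMSO only and the negative end = 92 µM tetraoctylammonium bromide; nearly all actives have a fitted effect of over 60% in size.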 Conditions: LYMP2-007 lymphoblastoid cell viability; series mostly up to 92.2 µM. Summed up: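 Human lymphoblastoid LYMP2-007 cells (2500/well) preincubated 5 h at 37 C, then treated 24 h at 37 C in complete medium. Viability by CellTiter-Glo ATP luminescence after 30 min at room temperature; AC50 from Hill fits.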
Assay [5] in a line: Cell Viability - LYMP2-008 (AID 980). Further: on the % scale 0 is the no-effect control and ±100 the full control effect; nearly all actives have a fitted effect of over 60% in size. The note with it: LYMP2-008 lymphoblastoid cell viability, qHTS; series mostly up to 92.2 µM. A digest of the protocol:
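LYMP2-008 lymphoblastoid cells (2500/well) plated 5 h, then treated 24 h at 37 C in complete medium. Viability read as intracellular ATP by CellTiter-Glo luminescence after 30 min at room temperature; AC50 from Hill fits.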

Assay [6] in a line: Cell Viability - LYMP2-010 (AID 981). Further: on the % scale 0 is the no-effect control and ±100 the full control effect; nearly all actives have a fitted effect of over 55% in size. Conditions: LYMP2-010 lymphoblastoid cell viability, qHTS; series mostly up to 92.2 µM. Summed up:
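Human lymphoblastoid LYMP2-010 cells (2500/well) treated 24 h at 37 C in complete medium; viability read as intracellular ATP by CellTiter-Glo luminescence. AC50 from Hill fits of concentration-response data; tetraoctylammonium bromide positive control.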

Assay [7] is described as follows: Cell Viability - LYMP2-012 (AID 982).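 Further: cellular ATP by luciferase luminescence where a drop means cytotoxicity; cells exposed to compound for one day before reading; 0% = DMSO only and full loss = 92 µM tetraoctylammonium bromide; nearly all actives have a fitted effect of over 55% in size.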 Conditions: LYMP2-012 lymphoblastoid cell viability qHTS; series mostly up to 92.2 µM.
Assay [8] can be described thus: Cell Viability - LYMP2-014 (AID 983).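 Further: plate controls were DMSO only for no effect and 92 µM tetraoctylammonium bromide for full effect; nearly all actives have a fitted effect of over 50% in size.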 The note with it: LYMP2-014 lymphoblastoid cells, viability qHTS; series mostly up to 92.2 µM. Summed up: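 LYMP2-014 human lymphoblastoid cells, 2500/well, treated 24 h at 37 C in complete medium; viability by CellTiter-Glo ATP luminescence after 30 min at room temperature. AC50 from Hill fits of qHTS concentration-response; tetraoctylammonium bromide positive control.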

A short description of assay [9]: Cell Viability - LYMP2-016 (AID 984). Further: on the % scale 0 is the no-effect control and ±100 the full control effect; nearly all actives have a fitted effect of over 55% in size. The note with it: LYMP2-016 lymphoblastoid cell viability, qHTS; series mostly up to 92.2 µM. Summed up:
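Acute toxicity in a Coriell human lymphoblastoid line is scored as loss of intracellular ATP over 24 h of treatment in complete medium. CellTiter-Glo signal is fitted across concentrations with the Hill equation to give AC50.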

Assay [10] can be described thus: Cell Viability - LYMP2-018 (AID 985).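 Further: compound exposure lasted 24 hr at 37 °C; plate controls were DMSO only for no effect and tetraoctylammonium bromide at 92 µM for full effect; nearly all actives have a fitted effect of over 50% in size.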 Conditions: LYMP2-018 lymphoblastoid cells, viability (qHTS); series mostly up to 92.2 µM. A digest of the protocol:
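Human lymphoblastoid LYMP2-018 cells, 2500/well, settled 5 hr at 37 C then exposed to compound 24 hr at 37 C; intracellular ATP measured by CellTiter-Glo luminescence. AC50 from Hill-equation concentration-response fits.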

Assay [11] is described as follows: Cell Viability - LYMP2-020 (AID 986).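 Further: plate controls were DMSO only for no effect and tetraoctylammonium bromide at 92 µM for full effect; nearly all actives have a fitted effect of over 55% in size.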 The note with it: series mostly up to 92.2 µM. A digest of the protocol:
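Human lymphoblastoid LYMP2-020 cells (2500/well) preincubated 5 h at 37 C, then treated 24 h at 37 C. Viability measured as intracellular ATP by CellTiter-Glo luminescence after 30 min at room temperature; AC50 from Hill fits.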

Assay [12] can be described thus: Cell Viability - LYMP2-022 (AID 987). Conditions: LYMP2-022 lymphoblastoid cell viability; series mostly up to 92.2 µM. Summed up: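 LYMP2-022 lymphoblastoid cells (2500/well, complete medium) were treated with compounds for 24 hours at 37 C; intracellular ATP was then read by CellTiter-Glo luminescence after 30 min at room temperature. AC50 values were derived from Hill-equation fits.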

Assay [13] in a line: Cell Viability - LYMP2-024 (AID 988).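 Further: plate controls were DMSO only for no effect and 92 µM tetraoctylammonium bromide for full effect; nearly all actives have a fitted effect of over 60% in size.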 The note with it: LYMP2-024 lymphoblastoid cell viability; series mostly up to 92.2 µM. Summed up:
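Human lymphoblastoid LYMP2-024 cells (2500/well) rested 5 hr, then treated with compound for 24 hr at 37 C in complete medium. Viability was measured as intracellular ATP by CellTiter-Glo luminescence. AC50 values came from Hill-equation fits.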

Assay [14] is described as follows: Cell Viability - LYMP2-026 (AID 989). Further: on the % scale 0 is the no-effect control and ±100 the full control effect; nearly all actives have a fitted effect of over 50% in size. Conditions: LYMP2-026 lymphoblastoid cell viability, qHTS; series mostly up to 92.2 µM. A digest of the protocol:
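Human lymphoblastoid LYMP2-026 cells, 2500/well, exposed to compound 24 h at 37 C in complete medium. Viability as intracellular ATP by CellTiter-Glo luminescence; AC50 from Hill fits of qHTS concentration-response.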

Assay [15] is described as follows: Cell Viability - LYMP1-002 - Assay at 24 hr (AID 993). Further: on the % scale 0 is the no-effect control and ±100 the full control effect. Conditions: LYMP1-002 lymphoblastoid cells viability; series mostly up to 92.2 µM. A digest of the protocol:
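Human lymphoblastoid LYMP1-002 cells (2500/well) treated 24 h at 37 °C; viability as intracellular ATP by CellTiter-Glo luminescence. Tetraoctylammonium bromide as positive control; AC50 from Hill-equation fits of qHTS concentration-response.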

Assay [16] in a line: Cell Viability - LYMP1-002 - Assay at 40 hr (AID 994). Conditions: LYMP1-002 lymphoblastoid cell viability; series mostly up to 92.2 µM. Summed up: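 LYMP1-002 human lymphoblastoid cells (2500/well, complete medium) were treated with compounds for 40 hr at 37 C. Intracellular ATP was measured by CellTiter-Glo luminescence, and AC50 values came from Hill-equation fits of concentration-response data; tetraoctylammonium bromide was the positive control.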

For assay [17], the target named is Estrogen receptor (Homo sapiens) (UniProt P03372). Description: qHTS assay for small molecule antagonists of estrogen receptor alpha signaling (AID 588513; active means well fitted curve in the direction sought with a large enough effect in the signal ratio, with a control signal flat, not every such curve was filed as active; the % refers to the signal ratio; further: on the % scale 0 is the no-effect control and ±100 the full control effect). The note with it: ER-alpha-UAS-bla HEK293, beta-lactamase ratio, antagonist mode; series mostly up to 76.9 µM. Summed up: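 Cells were plated at 5000/well and incubated 4 h at 37 C. Compounds were added as 1:2 dilution series, duplicates. 17-beta-estradiol (0.5nM final) was added for 18 h before CCF4 detection.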

Assay [18] has the same target. The assay is described as follows: qHTS assay for small molecule agonists of estrogen receptor alpha signaling (AID 588514; calls by dose curve;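 further: 0% = vehicle only and 100% = reference agonist; nearly all actives have a fitted effect of over 70% in size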). The note with it: ER-alpha-UAS-bla HEK293, beta-lactamase ratio, 18 h; series mostly up to 76.8 µM. A digest of the protocol: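 ER-alpha-UAS-bla GripTite HEK293 cells, 5000/well in 2% charcoal/dextran-stripped FBS medium, treated with compound titrations 18 h at 37 C. CCF4 beta-lactamase read by fluorescence after 2 h RT; normalised to 20 nM 17-beta-estradiol (100%) and DMSO (0%), Hill fit for EC50 and efficacy.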

Assay [19] deals with Bile acid receptor (Homo sapiens) (UniProt Q96RI1). Description: qHTS assay for small molecule antagonists of farnesoid X receptor signaling (AID 588526; calls by dose curve; further: on the % scale 0 is the no-effect control and ±100 the full control effect). Conditions: HEK293T FXR-UAS-bla, beta-lactamase ratio, antagonist mode; series mostly up to 76.7 µM. Summed up: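 Concentration-response titrations were fitted to the Hill equation for half-maximal inhibition and maximal response, with data normalised to 50 uM chenodeoxycholic acid and DMSO control wells. Cells: FXR-UAS-bla HEK293T, dialyzed FBS.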

For assay [20] the target is unchanged. Description: qHTS assay for small molecule agonists of farnesoid X receptor signaling (AID 588527; calls by dose curve;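 further: 0% = vehicle basal and 100% = reference agonist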). Conditions: HEK293T FXR-UAS-bla, beta-lactamase ratio, 16 h; stronger effect = higher value. Summed up: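 Agonist-mode beta-lactamase reporter in GeneBLAzer FXR-UAS-bla HEK293T cells, titration up to 92 uM, 16 h exposure at 37 C, CCF4 fluorescence. Response scaled to DMSO (0%) and 100 uM chenodeoxycholic acid (100%), then Hill-fitted for EC50 and efficacy.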

In assay [21] the target is Glucocorticoid receptor (Homo sapiens) (UniProt P04150). The assay is described as follows: qHTS assay for small molecule agonists of glucocorticoid receptor signaling (AID 588532; active means well fitted curve in the direction sought with a large enough effect in the signal ratio, with a control signal flat; the % refers to the signal ratio;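 further: 100% = dexamethasone at 0.1 µM and 0% = DMSO only wells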). Conditions: HeLa MMTV-bla, beta-lactamase ratio, agonist, 18 h; stronger effect = higher value; percent of dexamethasone control, DMSO zero. A digest of the protocol: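 Stimulation of a glucocorticoid response element-driven beta-lactamase gene was measured in HeLa cells. Responses were scaled between DMSO basal and 0.1 uM dexamethasone, then fitted for half-maximal stimulation.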

The target is the same in assay [22]. The assay is described as follows: qHTS assay for small molecule antagonists of glucocorticoid receptor signaling (AID 588533; active means well fitted inhibition curve with a large enough effect in the signal ratio, with a control signal flat, not every such curve was filed as active; the % refers to the signal ratio;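 further: cells stimulated with 2 nM dexamethasone as agonist; on the % scale 0 is the no-effect control and ±100 the full control effect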). Conditions: HeLa MMTV-bla, GRE beta-lactamase ratio, antagonist mode, 18 h; series mostly up to 76.8 µM. Summed up:
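Antagonist-mode qHTS: compound titrations added to GRE-bla HeLa cells, then dexamethasone 2 nM final; 18 h, 37 C. CCF4 FRET fluorescence normalized to dexamethasone and DMSO; IC50 from Hill fit.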

In assay [23] the target is Peroxisome proliferator-activated receptor delta (Homo sapiens) (UniProt Q03181). Description: qHTS assay for small molecule agonists of peroxisome proliferator-activated receptor delta signaling (AID 588534; calls by dose curve;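 further: 0% = DMSO basal wells and 100% = positive control agonist at 10 µM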). Conditions: HEK293T PPARdelta-UAS-bla, beta-lactamase ratio, 18 h; series mostly up to 76.7 µM. A digest of the protocol: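 Cells carrying a PPAR-delta beta-lactamase reporter were treated with compounds for 18 h at 37 °C in agonist mode. CCF4 fluorescence was read after 2 h; EC50 and efficacy from Hill fits.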

The nature of assay [24]: qHTS assay for small molecule antagonists of peroxisome proliferator-activated receptor delta signaling (AID 588535).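 Further: cells co-treated with a PPAR-delta agonist as stimulator during compound exposure.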 The note with it: HEK293T PPARd-UAS-bla, beta-lactamase FRET ratio, 18 h; 460 nm channel. A digest of the protocol:
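Reporter: UAS-bla under PPAR-delta response element, HEK293T host. Medium: 2% charcoal/dextran FBS. Dosing: titration, 18 hrs, 37 C. Detection: CCF4, 2 hrs RT, 405 ex/460 and 530 em.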

Chain of Bile acid receptor (Homo sapiens) (Q96RI1 whole entry, looked up): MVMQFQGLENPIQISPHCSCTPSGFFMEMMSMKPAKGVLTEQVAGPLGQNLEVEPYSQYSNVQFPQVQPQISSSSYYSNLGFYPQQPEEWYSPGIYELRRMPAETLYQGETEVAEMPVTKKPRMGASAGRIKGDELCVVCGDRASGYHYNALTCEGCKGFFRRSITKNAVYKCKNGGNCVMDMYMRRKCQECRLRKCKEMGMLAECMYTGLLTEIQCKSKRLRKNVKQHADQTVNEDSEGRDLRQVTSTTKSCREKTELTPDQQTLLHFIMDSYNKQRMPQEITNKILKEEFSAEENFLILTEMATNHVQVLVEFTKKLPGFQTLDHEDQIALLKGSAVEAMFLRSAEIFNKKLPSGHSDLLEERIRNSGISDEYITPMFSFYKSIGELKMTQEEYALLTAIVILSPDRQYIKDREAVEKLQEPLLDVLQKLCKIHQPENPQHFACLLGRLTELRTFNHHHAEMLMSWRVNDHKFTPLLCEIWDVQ
Chain of Glucocorticoid receptor (Homo sapiens) (P04150 whole entry, looked up): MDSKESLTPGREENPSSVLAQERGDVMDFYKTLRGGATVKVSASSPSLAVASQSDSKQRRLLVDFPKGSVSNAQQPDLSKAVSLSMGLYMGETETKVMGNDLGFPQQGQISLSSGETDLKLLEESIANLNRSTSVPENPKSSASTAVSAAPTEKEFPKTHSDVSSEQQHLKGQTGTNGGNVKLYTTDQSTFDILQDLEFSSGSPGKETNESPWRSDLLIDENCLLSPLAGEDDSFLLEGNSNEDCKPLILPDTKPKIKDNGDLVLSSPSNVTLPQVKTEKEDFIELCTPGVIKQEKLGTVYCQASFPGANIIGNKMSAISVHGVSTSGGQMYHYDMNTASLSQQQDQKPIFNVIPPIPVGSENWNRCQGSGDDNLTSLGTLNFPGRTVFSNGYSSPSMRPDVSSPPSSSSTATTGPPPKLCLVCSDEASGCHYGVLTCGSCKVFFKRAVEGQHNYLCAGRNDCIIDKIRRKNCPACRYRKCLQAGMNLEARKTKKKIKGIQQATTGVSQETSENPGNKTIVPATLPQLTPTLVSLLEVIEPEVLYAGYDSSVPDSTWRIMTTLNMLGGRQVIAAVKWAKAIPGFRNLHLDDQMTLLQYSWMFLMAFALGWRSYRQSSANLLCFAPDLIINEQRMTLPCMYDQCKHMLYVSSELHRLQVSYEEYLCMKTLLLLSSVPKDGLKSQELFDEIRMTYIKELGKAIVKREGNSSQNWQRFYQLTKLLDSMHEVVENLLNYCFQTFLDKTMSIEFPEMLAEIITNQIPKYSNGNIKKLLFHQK
Chain of Estrogen receptor (Homo sapiens) (P03372 whole entry, looked up): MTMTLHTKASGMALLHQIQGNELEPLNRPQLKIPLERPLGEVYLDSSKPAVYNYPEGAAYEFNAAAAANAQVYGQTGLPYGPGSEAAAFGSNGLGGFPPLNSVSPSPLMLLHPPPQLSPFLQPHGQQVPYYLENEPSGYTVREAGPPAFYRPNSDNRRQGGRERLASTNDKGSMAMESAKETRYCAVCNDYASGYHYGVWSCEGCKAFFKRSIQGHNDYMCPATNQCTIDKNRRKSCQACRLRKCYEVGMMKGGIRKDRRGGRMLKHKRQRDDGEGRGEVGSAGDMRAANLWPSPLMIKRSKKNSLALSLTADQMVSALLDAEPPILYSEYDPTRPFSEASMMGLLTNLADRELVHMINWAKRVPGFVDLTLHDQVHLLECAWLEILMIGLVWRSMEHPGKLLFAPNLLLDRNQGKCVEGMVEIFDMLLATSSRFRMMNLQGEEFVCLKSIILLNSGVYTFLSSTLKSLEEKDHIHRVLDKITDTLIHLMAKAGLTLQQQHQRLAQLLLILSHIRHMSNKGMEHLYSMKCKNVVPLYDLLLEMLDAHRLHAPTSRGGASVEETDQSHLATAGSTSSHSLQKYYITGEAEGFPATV
Chain of Peroxisome proliferator-activated receptor delta (Homo sapiens) (Q03181 whole entry, looked up): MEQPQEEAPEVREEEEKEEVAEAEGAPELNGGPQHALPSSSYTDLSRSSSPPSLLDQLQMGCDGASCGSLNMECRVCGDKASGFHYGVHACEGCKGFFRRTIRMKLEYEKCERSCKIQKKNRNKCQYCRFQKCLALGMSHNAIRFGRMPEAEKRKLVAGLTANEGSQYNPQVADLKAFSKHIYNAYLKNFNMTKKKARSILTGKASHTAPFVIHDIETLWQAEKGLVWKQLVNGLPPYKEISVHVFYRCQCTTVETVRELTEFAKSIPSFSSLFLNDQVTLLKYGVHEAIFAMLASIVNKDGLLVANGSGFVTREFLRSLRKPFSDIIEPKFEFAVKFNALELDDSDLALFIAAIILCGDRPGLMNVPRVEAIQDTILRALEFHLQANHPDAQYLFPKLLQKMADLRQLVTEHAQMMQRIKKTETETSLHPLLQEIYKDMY

In the case of `CC(Cl)Cl`, the Potency entry in assay [1], in assay [2], in [3], in [4], in assay [5] and in assay [6] was “inactive” each time. In addition, the Potency result in assay [7], in assay [8], in assay [9], in [10], in [11] and in assay [12] was “inactive” throughout. Besides, the Potency entry in assay [13], in assay [14], in assay [15], in [16], in [17] and in [18] was “inactive” in each case. Further, the Potency entry in assay [22] is “inactive”. For the same compound, the outcome in assay [19] and in [23] was inactive. For the same compound, the activation is -0.0258% (inactive) in assay [20] and -9.28% (inactive) in assay [21]. Besides, the max response in [24] stood at 2.53%.
